# From PubChem BioAssay (NCATS)
# Records with an inconclusive call do not appear. A call without a number means that no potency is given here. The source made the active and inactive calls. Calls follow the shape of the dose curve; as a rule, active = well fitted curve in the direction sought with a large enough effect; inconclusive = small, poorly fitted or top-dose-only effect, or another doubt; inactive = no such curve, though single readings can be large; an effect the other way counts as inactive or inconclusive.
# Columns and labels:
# NIH3T3 = experiment: qHTS assay to identify novel small-molecules to repurpose for Merkel cell carcinoma treatment (AID 1296009); details: MCC and control cell lines, CellTiter-Glo viability, 72 h; series mostly up to 44.8 µM; also: nearly all actives have a fitted effect of over 60% in size
# Procedure, shortened: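 Dose-response viability screen; 72 hr exposure at 37 degree celsius; CellTiter-Glo added, 10 min room temperature, luminescence read; RLUs scaled between no-cell and DMSO wells.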
# C33A = experiment: Primary qHTS to identify gynecologic anti-cancer compounds using libraries of approved drugs and bioactive compounds (AID 1345084); details: Gynecologic cancer cell panel viability, ATPlite luminescence, 48 h; series mostly up to 57.5 µM; also: nearly all actives have a fitted effect of over 55% in size; also: potency is read from the fitted curve at half-maximal effect
# Procedure, shortened: (§1)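 Cell viability after 48 h drug treatment, ATPlite luminescence readout; five doses.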
# CAOV3 = experiment: as above; details: Gynecologic cancer cell panel viability, ATPlite luminescence, 48 h; series mostly up to 57.5 µM
# Procedure, shortened: as §1
# CASKI = experiment: as above; details: Gynecologic cancer cell panel viability, ATPlite luminescence, 48 h; series mostly up to 57.5 µM
# Procedure, shortened: as §1
# Es-2 = experiment: as above; details: Gynecologic cancer cell panel viability, ATPlite luminescence, 48 h; series mostly up to 57.5 µM
# Procedure, shortened: as §1
# HeLa = experiment: as above; details: Gynecologic cancer cell panel viability, ATPlite luminescence, 48 h; series mostly up to 57.5 µM
# Procedure, shortened: as §1
# Hek293T = experiment: as above; details: Gynecologic cancer cell panel viability, ATPlite luminescence, 48 h, control line for the selectivity index; series mostly up to 57.5 µM
# Procedure, shortened: as §1
# JEG-3 = experiment: as above; details: Gynecologic cancer cell panel viability, ATPlite luminescence, 48 h; series mostly up to 57.5 µM
# Procedure, shortened: as §1
# OV90 = experiment: as above; details: Gynecologic cancer cell panel viability, ATPlite luminescence, 48 h; series mostly up to 57.5 µM
# Procedure, shortened: as §1
# PA-1 = experiment: as above; details: Gynecologic cancer cell panel viability, ATPlite luminescence, 48 h; series mostly up to 57.5 µM
# Procedure, shortened: as §1
# SKOV3 = experiment: as above; details: Gynecologic cancer cell panel viability, ATPlite luminescence, 48 h; series mostly up to 57.5 µM
# Procedure, shortened: as §1
# Tov-21-G = experiment: as above; details: Gynecologic cancer cell panel viability, ATPlite luminescence, 48 h; series mostly up to 57.5 µM
# Procedure, shortened: as §1
# Tov112D = experiment: as above; details: Gynecologic cancer cell panel viability, ATPlite luminescence, 48 h; series mostly up to 57.5 µM
# Procedure, shortened: as §1
Structure (SMILES),Potency (NIH3T3),Potency (C33A),Potency (CAOV3),Potency (CASKI),Potency (Es-2),Potency (HeLa),Potency (Hek293T),Potency (JEG-3),Potency (OV90),Potency (PA-1),Potency (SKOV3),Potency (Tov-21-G),Potency (Tov112D)
CCCCCCCOc1cc2c(cc1/C(C)=C/c1ccc(C(=O)O)cc1)C(C)(C)CCS2(=O)=O,inactive,inactive,inactive,inactive,inactive,inactive,inactive,inactive,inactive,inactive,inactive,inactive,inactive
CCCNCCc1ccc(NS(=O)(=O)c2ccc(OC(F)(F)F)cc2)cc1,inactive,inactive,inactive,inactive,inactive,inactive,inactive,inactive,inactive,inactive,inactive,inactive,inactive
Fc1ccc2c(CCNCc3cccc(OCC(F)(F)C(F)F)c3)c[nH]c2c1,inactive,inactive,inactive,inactive,inactive,inactive,inactive,inactive,inactive,inactive,inactive,inactive,inactive
C=C1CCC2C(C)(C(=O)O)CCCC2(C)C1CCC1=CCOC1=O (stereo not drawn),inactive,inactive,inactive,inactive,inactive,inactive,inactive,inactive,inactive,inactive,inactive,inactive,inactive
CCCCc1ccc(NS(=O)(=O)c2ccc(F)cc2)cc1,inactive,inactive,inactive,inactive,inactive,inactive,inactive,inactive,inactive,inactive,inactive,inactive,inactive
COC(=O)N1CC2(CC2)C[C@H](C(=O)NO)[C@H]1C(=O)N1CCN(c2ccccc2)CC1,inactive,,,,,,,,,,,,
O=C(NCCN1CCC(n2c(=O)[nH]c3ccccc32)CC1)c1cc2cc(F)ccc2[nH]1,inactive,inactive,inactive,inactive,inactive,inactive,inactive,inactive,inactive,inactive,inactive,inactive,inactive
CCC(C)C(=O)O[C@H]1[C@@H](OC(=O)c2ccoc2)C[C@](C)(O)[C@]23OC(C)(C)[C@H](C[C@H](OC(=O)c4ccoc4)[C@]12COC(C)=O)[C@H]3OC(C)=O (stereo partly drawn),inactive,inactive,inactive,inactive,inactive,inactive,inactive,inactive,inactive,inactive,inactive,inactive,inactive
Cc1cc(NC(=O)NCCN2CCC(O)(Cc3ccccc3)CC2)c2ccccc2n1,inactive,inactive,inactive,inactive,inactive,inactive,inactive,inactive,inactive,inactive,inactive,inactive,inactive
COc1ccccc1N1CCN(c2ncnc3n[nH]c(Br)c23)CC1,inactive,inactive,inactive,inactive,inactive,,inactive,inactive,inactive,inactive,inactive,inactive,inactive
CC(=O)NC[C@H]1CN(c2ccc(N3CCSCC3)c(F)c2)C(=O)O1,inactive,inactive,inactive,inactive,inactive,inactive,inactive,inactive,inactive,inactive,inactive,inactive,inactive
CC(C)(F)CC(NC(c1ccc(-c2ccc(S(C)(=O)=O)cc2)cc1)C(F)(F)F)C(=O)NC1(C#N)CC1 (stereo not drawn),inactive,inactive,inactive,inactive,inactive,inactive,inactive,inactive,inactive,inactive,,inactive,inactive
C=CC(=O)N1CC(N2CCN(C(=O)CNc3cc(C4CC4)c(Cl)cc3O)CC2)C1,inactive,inactive,inactive,inactive,inactive,inactive,inactive,inactive,inactive,,inactive,inactive,inactive
COC(=O)c1cc(Br)cnc1N1CCC(NC2CCCCC2)C(O)C1 (stereo not drawn),inactive,inactive,inactive,inactive,inactive,inactive,inactive,inactive,inactive,inactive,,inactive,inactive
CN(C)CCOc1cc(NS(=O)(=O)c2c(Cl)cc(C(F)(F)F)cc2Cl)ccc1Cl,inactive,inactive,inactive,inactive,inactive,inactive,inactive,inactive,inactive,inactive,inactive,inactive,inactive
O=C(Nc1ccn(Cc2ccc(O)cc2C(F)(F)F)n1)c1c(F)cccc1F,inactive,inactive,inactive,inactive,inactive,,inactive,inactive,inactive,inactive,inactive,inactive,inactive
C=C[C@H](/C=C\c1ccc(O)cc1)c1ccc(O)cc1,inactive,inactive,inactive,inactive,inactive,inactive,inactive,inactive,inactive,,inactive,inactive,inactive

Structure (SMILES),Potency (NIH3T3),Potency (C33A),Potency (CAOV3),Potency (CASKI),Potency (Es-2),Potency (HeLa),Potency (Hek293T),Potency (JEG-3),Potency (OV90),Potency (PA-1),Potency (SKOV3),Potency (Tov-21-G),Potency (Tov112D)
CNCCC(c1cccs1)c1ccc(O)c2ccccc12 (stereo not drawn),inactive,inactive,inactive,inactive,inactive,inactive,inactive,,,inactive,,inactive,inactive
CC(C)(O)c1ccc2c(c1)ncn2-c1cccc(-c2ccccc2C#N)c1,inactive,inactive,inactive,inactive,inactive,inactive,inactive,inactive,inactive,inactive,,inactive,inactive
O=S(=O)(N[C@H]1CCCC[C@@H]1N1CCOCC1)c1ccc(Cl)cc1,inactive,inactive,inactive,inactive,inactive,inactive,inactive,inactive,,inactive,inactive,inactive,inactive
Cn1nc(C(C)(C)C)cc1C(=O)N[C@@H](Cc1cccc(Cl)c1)C(=O)NCC#N,inactive,inactive,inactive,inactive,inactive,inactive,inactive,inactive,inactive,inactive,,inactive,inactive
Cc1cc(C(=O)Cn2cc(C#N)ccc2=O)c(C)n1Cc1ccccc1,inactive,inactive,inactive,inactive,inactive,inactive,,inactive,inactive,inactive,inactive,inactive,inactive
CNC(C)C(=O)NC(C(=O)N1CCCC1C(=O)Nc1snnc1-c1ccccc1)C1CCCCC1 (stereo not drawn),inactive,inactive,inactive,inactive,inactive,inactive,inactive,inactive,inactive,inactive,,,inactive
COc1cc2ncc(-c3ccccc3)nc2cc1OC,inactive,inactive,inactive,inactive,inactive,3.55 µM (active),inactive,inactive,inactive,,,,inactive
CCC(C)/C=C(C)/C=C/C1=CC2=C(Cl)C(=O)C(C)(OC(C)=O)C(=O)C2(O)C(OC)O1 (stereo not drawn),inactive,inactive,inactive,inactive,inactive,inactive,,inactive,inactive,inactive,inactive,inactive,inactive
COc1cc(F)c(C(C)C)cc1-c1ccc(C(F)(F)F)cc1CN1C(=O)OC(c2cc(C(F)(F)F)cc(C(F)(F)F)c2)C1C (stereo not drawn),inactive,inactive,inactive,inactive,inactive,inactive,inactive,inactive,inactive,inactive,,inactive,inactive
Nc1c(S(=O)(=O)c2ccccc2)c2nc3ccccc3nc2n1-c1ccc(F)cc1,inactive,inactive,inactive,inactive,inactive,inactive,inactive,inactive,inactive,inactive,,inactive,inactive
CCN1C(C)(C)CC(Oc2ccc(C(=O)Nc3ccc(NC(=O)Nc4cc(C(C)(C)C)on4)cc3)nc2)CC1(C)C,inactive,inactive,inactive,inactive,inactive,inactive,inactive,inactive,inactive,inactive,,inactive,inactive
Nc1nc2c(nc(Br)n2[C@@H]2O[C@@H]3COP(=O)(O)O[C@H]3[C@H]2O)c(=O)[nH]1,inactive,inactive,inactive,inactive,inactive,inactive,inactive,inactive,inactive,inactive,,inactive,inactive
Cn1cc(C2=C(c3coc4ccccc34)C(=O)NC2=O)c2cc(Br)ccc21,inactive,inactive,inactive,inactive,inactive,inactive,inactive,,inactive,inactive,inactive,inactive,inactive
CC1OC(=O)C[C@@H]2C(C(=O)O)=CO[C@@H](O[C@H]3O[C@H](CO)[C@@H](O)[C@H](O)[C@H]3O)[C@H]12 (stereo partly drawn),inactive,inactive,inactive,inactive,inactive,inactive,inactive,inactive,inactive,inactive,,inactive,inactive
COc1cc(/C=C2\CC[C@H]3COC[C@@H](c4cc(F)c(F)c(F)c4)N3C2=O)ccc1-n1cnc(C)c1,inactive,inactive,inactive,inactive,inactive,inactive,inactive,inactive,inactive,inactive,,inactive,inactive
CCn1c(=O)n([C@H]2CCCN(c3nccc(-c4cc5ccccc5o4)n3)C2)c2ccccc21,inactive,inactive,inactive,inactive,inactive,inactive,inactive,inactive,inactive,inactive,,inactive,inactive
COc1cc(N(C)CCN(C)C)c(N)cc1Nc1nccc(-c2cn(C)c3ccccc23)n1,inactive,inactive,inactive,inactive,inactive,inactive,inactive,inactive,inactive,inactive,inactive,inactive,inactive
